PubChem BioAssay AID602258 (National Center for Advancing Translational Sciences (NCATS), 2012)
Inconclusive results are not listed. Where a call stands in place of a potency, no number is given. The source made the active and inactive calls. Calls follow the shape of the dose curve; as a rule, active = well fitted activation curve with a large enough effect; inconclusive = small, poorly fitted or top-dose-only effect; inactive = no such curve, though single readings can be large or run the other way.

These compounds were tested against Relaxin receptor 2 (Homo sapiens) (UniProt Q8WXD0) (assay: qHTS Assay for Agonists of the Relaxin Receptor RXFP1: RXFP2 SAR). Conditions: HEK293 RXFP2 cAMP TR-FRET agonist, 30 min; series mostly up to 78.1 µM.
Chain of Relaxin receptor 2 (Homo sapiens) (Q8WXD0 whole entry, looked up): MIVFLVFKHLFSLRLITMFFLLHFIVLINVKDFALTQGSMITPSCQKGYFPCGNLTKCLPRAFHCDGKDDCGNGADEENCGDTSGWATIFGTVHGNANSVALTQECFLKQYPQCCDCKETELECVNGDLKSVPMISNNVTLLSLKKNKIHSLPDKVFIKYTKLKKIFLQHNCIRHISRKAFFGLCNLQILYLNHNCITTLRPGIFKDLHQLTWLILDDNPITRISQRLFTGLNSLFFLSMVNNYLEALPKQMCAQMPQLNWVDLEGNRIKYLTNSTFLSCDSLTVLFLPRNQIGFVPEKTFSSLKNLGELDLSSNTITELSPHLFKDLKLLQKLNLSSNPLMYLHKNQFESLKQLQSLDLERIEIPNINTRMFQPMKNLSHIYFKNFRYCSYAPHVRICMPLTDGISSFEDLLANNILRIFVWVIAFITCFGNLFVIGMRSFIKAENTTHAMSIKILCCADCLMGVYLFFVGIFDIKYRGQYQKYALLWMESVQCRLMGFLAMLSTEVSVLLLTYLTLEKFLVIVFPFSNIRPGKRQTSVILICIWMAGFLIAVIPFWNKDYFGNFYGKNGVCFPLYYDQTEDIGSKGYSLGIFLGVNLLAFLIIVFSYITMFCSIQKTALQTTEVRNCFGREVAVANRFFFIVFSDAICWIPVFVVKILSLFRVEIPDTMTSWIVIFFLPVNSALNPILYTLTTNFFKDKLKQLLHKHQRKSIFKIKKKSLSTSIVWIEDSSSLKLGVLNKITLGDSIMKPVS
From the text: The relaxin hormone is involved in the variety of biological functions in normal tissues and diseases. The role of relaxin is well-established in female reproduction and parturition, mammary gland and endometrial development, maintenance of myometrial quiescence during pregnancy. Relaxin signaling through its G protein-coupled receptor (GPCR) RXFP1 results in ECM remodeling through regulation of collagen deposition, cell invasiveness, proliferation and overall tissue homeostasis. […] Recombinant human relaxin (rhRlx) is currently being tested in clinical trials as a protective agent in congestive heart failure, in treating severe preeclampsia, and as an anti-fibrotic agent in systemic sclerosis. Upon relaxin binding RXFP1 activation leads to the activation of adenylate cyclase (AC) via Gs. cAMP will activate PKA, which phosphorylates many signaling proteins. Thus, detection of cAMP increase is an easy and reliable indication of relaxin receptor activation. To screen for agonists of the relaxin receptor, a HEK293T cell line stably transfected with RXFP1 was used. RXFP1 activation was assayed by changes in cAMP levels as detected with a time-resolved fluorescence energy transfer (TR-FRET) cAMP detection kit. This assay measures activation of a cell expressing RXFP2, another GPCR targeted by relaxin, to determine the selectivity of compounds for RXFP1. NIH Chemical Genomics Center [NCGC] NIH Molecular Libraries Probe Production Centers Network [MLPCN] MLPCN Grant: R03 MH085705-01A1 Assay Submitter (PI): Alexander Agoulnik
This is a cell-based assay for cAMP second messenger response to screen for agonists of the RXFP2 receptor. The assay was conducted in the presence of a PDE4 inhibitor (Ro 20174). The cells were lysed and the cAMP levels were measured with a TR-FRET cAMP kit. Presence of cAMP in the cell lysate disrupts binding between the cryptate-labeled anti-cAMP and d2-labeled cAMP pair, leading to a decrease in the TR-FRET signal. Data were normalized to the controls for basal activity (buffer only) and 100% activity (29 nM porcine relaxin). The EC50 values were determined from concentration-response data modeled with the standard Hill equation 1536-well assay protocol for the HEK293 RXFP2 cAMP assay: (1) Add 3 ul HEK293 RXFP2 cell culture. 2000 cells/well in DMEM/F12, 10% FBS, 1x Pen/Strep (dispensed offline with MultiDrop Combi). (2) Incubate 16-24 hr at 37C, 5% CO2. (3) Add 1 ul 400uM Ro20174 in DPBS, 0.05% BSA, 0.005% Tween 20. (3) Add 23 nl compounds in DMSO solution. Final concentration was 0.5 - 58 uM. (4) Incubate 30 min at 37C, 5% CO2. (5) Add 1 ul cAMP-d2 in lysis buffer (HTRF cAMP HiRange kit, CisBio). (6) Add 1 ul anti-cAMP antibody-cryptate in lysis buffer (HTRF cAMP HiRange kit, CisBio). (7) Incubate 30 min at room temperature. (6) Detect the assay plate in a ViewLux plate reader (PerkinElmer) with Ex=320 nm, Em1=615 nm and Em2=665 nm. Keywords: relaxin, RXFP1, RXFP2, G-protein coupled receptor, cAMP, agonist, high throughput screening, MLSMR, MLSCN, NIH Roadmap, qHTS and NCGC
In the case of `CCOc1ccccc1C(=O)Nc1ccccc1C(=O)Nc1cccc(C(F)(F)F)c1`, the Potency is reported as 9.4 µM (active). With `COc1cccc(OC)c1C(=O)Nc1ccccc1C(=O)Nc1cccc(C(F)(F)F)c1` the Potency was “inactive”. With `O=C(Nc1cccc(S(=O)(=O)C(F)(F)F)c1)c1ccccc1NC(=O)C1CCCCC1` the Potency was “inactive”. With `O=C(Cc1ccccc1)Nc1ccccc1C(=O)Nc1cccc(C(F)(F)F)c1` the Potency was “inactive”. For `COc1ccccc1-c1ccccc1C(=O)Nc1cccc(C(F)(F)F)c1`, the Potency was “inactive”. `COc1cccc(C(=O)Nc2ccccc2C(=O)Nc2cccc(C(F)(F)F)c2)c1` was tested, and the Potency was “inactive”. With `O=C(Nc1cccc(C(F)(F)F)c1)c1ccccc1NC(=O)C1CC1` the Potency was “inactive”. `COc1ccccc1C(=O)Nc1ccccc1C(=O)N(C)c1cccc(C(F)(F)F)c1` was tested, and the Potency was “inactive”. In the case of `CCOc1ccccc1C(=O)Nc1ccncc1C(=O)Nc1cccc(S(=O)(=O)C(F)(F)F)c1`, the Potency is reported as 9.4 µM (active). `O=C(Nc1cccc(Br)c1)c1ccccc1NC(=O)C1CCCCC1` was tested, and the Potency was “inactive”. In the case of `COc1ccccc1C(=O)Nc1ccccc1C(=O)Nc1cccc(C(F)(F)F)c1`, the Potency is reported as 5.93 µM (active). With `O=C(Nc1cccc(F)c1)c1ccccc1NC(=O)C1CCCCC1` the Potency was “inactive”. `COCCNc1ccccc1C(=O)Nc1cccc(C(F)(F)F)c1` was tested, and the Potency was “inactive”. With `Cc1ccccc1NC(=O)c1ccccc1NC(=O)C1CCCCC1` the Potency was “inactive”. `CCCOc1ccccc1C(=O)Nc1ccccc1C(=O)Nc1cccc(S(=O)(=O)C(F)(F)F)c1` was tested, and the Potency was “inactive”. In the case of `O=C(Nc1cccc(S(=O)(=O)C(F)(F)F)c1)c1ccccc1NC(=O)c1ccccc1OCC(F)(F)F`, the Potency is reported as “inactive”. For `CSc1cccc(NC(=O)c2ccccc2NC(=O)C2CCCCC2)c1`, the Potency was “inactive”. In the case of `O=C(Nc1cccc(-c2ccccc2)c1)c1ccccc1NC(=O)C1CCCCC1`, the Potency is reported as “inactive”. In the case of `O=C(NCc1ccco1)c1ccccc1NC(=O)c1ccccc1NC(=O)C1CCCCC1`, the Potency is reported as “inactive”. In the case of `COc1ccccc1C(=O)N(C)c1ccccc1C(=O)N(C)c1cccc(C(F)(F)F)c1`, the Potency is reported as “inactive”.
